Records with an inconclusive call do not appear. A number with no mark means an inactive call. Unless noted, calls come from the whole dose curve.
experiment: qHTS assay to identify small molecule antagonists of the vitamin D receptor (VDR) signaling pathway - cell viability counter screen (AID 743225; active = well fitted cell-killing curve with a large enough effect in the repeat runs; note: nearly all actives have a fitted effect of over 50% in size); conditions: VDR-bla HEK293T viability, CellTiter-Glo luminescence, 16 h; series mostly up to 61 µM; viability change, negative = cytotoxic: at the top concentration
How it was run: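 Cytotoxicity toward the VDR-bla HEK 293T line was scored by ATP-based CellTiter-Glo luminescence, read in the wells already used for the beta-lactamase readout after 16 h compound treatment under 3 nM 1-alpha,25-dihydroxyvitamin D3 stimulation.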
% is set by controls: 0 for no effect and ±100 for the full control effect.

SMILES | viability change, negative = cytotoxic
CCCCN1C=CN(C)C1 | -16.6% [at 28.5 µM]
CCCCOC(=O)CCC(C)=O | 1.33%
COc1cc(C(=O)OC(COCCC(C)C)CN2CCOCC2)cc(OC)c1OC (configuration not stated) | 1.35%
O=C(CO)[C@@H](O)[C@H](O)[C@@H](O)CO | -4.1%
CCCC(=O)O[C@]1(C(=O)CC)CC[C@H]2[C@@H]3CCC4=CC(=O)CC[C@]4(C)[C@H]3[C@@H](O)C[C@@]21C | -35.3%
C=C(C)C(=O)OCCOCCOCCOCCOC(=O)C(=C)C | 0.162%
CC12CCC(C(=O)C1=O)C2(C)C (configuration not stated) | -18.1% [at 78.8 µM]
O=C(O)Cc1csc(-c2ccc(Cl)cc2)n1 | 13.1%
Cc1c(N)c(=O)n(-c2ccccc2)n1C | -3.55%
CCCCN(CCC(=O)OCC)C(C)=O | 10.5%
CCOC(=O)c1ccccc1 | 6.32%
CCCOC(=O)CC | 7.92%
CC/C=C\CCOC(C)OCC (configuration not stated) | -4.49%
O=C(O)CNC(=O)c1ccc(CO)o1 | 24.2%
CC(=O)N1C[C@H](O)C[C@H]1C(=O)O | -13.9%

experiment: qHTS assay to identify small molecule agonists of the NFkB signaling pathway - cell viability counter screen (AID 1159515); conditions: NFkB-bla ME-180 viability, CellTiter-Glo luminescence, 5 h; series mostly up to 61 µM; activity, negative = cytotoxic: at the top concentration; note: nearly all actives have a fitted effect of over 55% in size
How it was run: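 NFkB-bla ME-180 cells, 2,000/well, were plated overnight at 37 C, 5% CO2, then exposed to compounds in DMSO for 5 hr. After the bla FRET read, CellTiter-Glo was added to the same wells; luminescence was read after 30 min at room temperature.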

SMILES | activity, negative = cytotoxic
CC(=O)c1ccc2ccccc2c1 | 12.4%
O=[N+]([O-])c1cncn1CCN1CCOCC1 | 3.64%
CN(C)[C@@H]1C(=O)C(C(=O)NCN2CCCC2)=C(O)[C@@]2(O)C(=O)C3=C(O)c4c(O)cccc4[C@@](C)(O)C3C[C@@H]12 (some centres not stated) | 0.0114%
C[C@H]1[C@H](NC(=O)/C(=N/OC(C)(C)C(=O)O)c2csc(N)n2)C(=O)N1S(=O)(=O)O (stereo in doubt) | 5.35%
C1CCC2(CCCCO2)OC1 | -4.87%
CCOc1c(N2CCOCC2)cnn(C)c1=O | 0.938%
CC(CC=O)CC(C)(C)C (configuration not stated) | 8.88%
CC1=CCC(O)(C(C)C)CC1 (configuration not stated) | 4.34%
O=C(O)CNC(=O)c1ccccc1 | 4.91%
Cc1ncc([C@@H](CCCCCCc2ccc3c(n2)NCCC3)CC(=O)O)cn1 | -1.32%
[Ca+2] | -0.212%
Cc1cccc(C)c1NC(=O)CC12CCCN1CCC2 | 6.86%
CCN1C=CN(C)C1C (configuration not stated) | -0.257% [at 78.8 µM]
CC1CCC(CO)CC1 (configuration not stated) | 16% [at 78.8 µM]
CCC(C)(CCCC(C)C)OC(C)=O (configuration not stated) | 4.62%
Nc1ccn([C@@H]2O[C@H](CO)[C@@H](O)C2O)c(=O)n1 (some centres not stated) | 5.12%
O=C1NC(=O)C2CC=CCC12 (configuration not stated) | -5.27%
CC1(C)OC[C@@H](COC(=O)CCc2ccc(OC[C@@H](O)CNCCNC(=O)N3CCOCC3)cc2)O1 | 8.46%
C[N+]1(C)[C@@H]2CC(OC(=O)[C@H](CO)c3ccccc3)C[C@H]1[C@@H]1O[C@@H]12 (some centres not stated) | 8.47%

SMILES | activity, negative = cytotoxic
CC(C)c1ccc2ncccc2c1 | 13.7%
CCCCN1C=CN(C)C1 | 3.93% [at 28.5 µM]
CCCCOC(=O)CCC(C)=O | -5.1%
COc1cc(C(=O)OC(COCCC(C)C)CN2CCOCC2)cc(OC)c1OC (configuration not stated) | -1.82%
O=C(CO)[C@@H](O)[C@H](O)[C@@H](O)CO | 9.09%
CCCC(=O)O[C@]1(C(=O)CC)CC[C@H]2[C@@H]3CCC4=CC(=O)CC[C@]4(C)[C@H]3[C@@H](O)C[C@@]21C | -8.62%
C=C(C)C(=O)OCCOCCOCCOCCOC(=O)C(=C)C | -3.12%
CC12CCC(C(=O)C1=O)C2(C)C (configuration not stated) | 3.21% [at 78.8 µM]
O=C(O)Cc1csc(-c2ccc(Cl)cc2)n1 | -5.12%
Cc1c(N)c(=O)n(-c2ccccc2)n1C | 0.307%
CCCCN(CCC(=O)OCC)C(C)=O | 7.05%
CCOC(=O)c1ccccc1 | 5.59%
CCCOC(=O)CC | 3.49%
OCCc1ccccn1 | 1.95%
CC/C=C\CCOC(C)OCC (configuration not stated) | 1.12%
CN(C)CCN(C)CCN(C)C | -8.14%
O=C(O)CNC(=O)c1ccc(CO)o1 | 0.312%
CC(=O)N1C[C@H](O)C[C@H]1C(=O)O | 13.3%

— PubChem BioAssay (Tox21)
